Test results taken from PubChem BioAssay AID529 (NMMLSC, 2006).
In all, about 24,000 compounds went through this assay and about 50 (0.2%) were called active. Roughly 9% stayed inconclusive and do not appear here. Only a selection was taken, and actives are over-represented in it overall. A number with no mark means an inactive call.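 The calls were made as follows: active = inhibition above 50%; inconclusive = compound itself fluorescent, judged against control cell fluorescence; inactive = the rest.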

The compounds below were run against Integrin alpha-4 (Homo sapiens) (UniProt P13612) (assay: inhibitors of LDV-FITC binding to Mn2+-activated VLA-4, primary screen, Jurkat cells (AID 529;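 also: 0% = Mn2+ stimulated cells lacking compound and 100% = ligand binding without Mn2+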)). Settings: LDV-FITC binding with Mn2+, flow cytometry, stronger effect = higher value, 100% = Mn2+-driven binding gain fully reversed, screened at 10 µM (by protocol).
Chain of Integrin alpha-4 (Homo sapiens) (P13612 whole entry, looked up): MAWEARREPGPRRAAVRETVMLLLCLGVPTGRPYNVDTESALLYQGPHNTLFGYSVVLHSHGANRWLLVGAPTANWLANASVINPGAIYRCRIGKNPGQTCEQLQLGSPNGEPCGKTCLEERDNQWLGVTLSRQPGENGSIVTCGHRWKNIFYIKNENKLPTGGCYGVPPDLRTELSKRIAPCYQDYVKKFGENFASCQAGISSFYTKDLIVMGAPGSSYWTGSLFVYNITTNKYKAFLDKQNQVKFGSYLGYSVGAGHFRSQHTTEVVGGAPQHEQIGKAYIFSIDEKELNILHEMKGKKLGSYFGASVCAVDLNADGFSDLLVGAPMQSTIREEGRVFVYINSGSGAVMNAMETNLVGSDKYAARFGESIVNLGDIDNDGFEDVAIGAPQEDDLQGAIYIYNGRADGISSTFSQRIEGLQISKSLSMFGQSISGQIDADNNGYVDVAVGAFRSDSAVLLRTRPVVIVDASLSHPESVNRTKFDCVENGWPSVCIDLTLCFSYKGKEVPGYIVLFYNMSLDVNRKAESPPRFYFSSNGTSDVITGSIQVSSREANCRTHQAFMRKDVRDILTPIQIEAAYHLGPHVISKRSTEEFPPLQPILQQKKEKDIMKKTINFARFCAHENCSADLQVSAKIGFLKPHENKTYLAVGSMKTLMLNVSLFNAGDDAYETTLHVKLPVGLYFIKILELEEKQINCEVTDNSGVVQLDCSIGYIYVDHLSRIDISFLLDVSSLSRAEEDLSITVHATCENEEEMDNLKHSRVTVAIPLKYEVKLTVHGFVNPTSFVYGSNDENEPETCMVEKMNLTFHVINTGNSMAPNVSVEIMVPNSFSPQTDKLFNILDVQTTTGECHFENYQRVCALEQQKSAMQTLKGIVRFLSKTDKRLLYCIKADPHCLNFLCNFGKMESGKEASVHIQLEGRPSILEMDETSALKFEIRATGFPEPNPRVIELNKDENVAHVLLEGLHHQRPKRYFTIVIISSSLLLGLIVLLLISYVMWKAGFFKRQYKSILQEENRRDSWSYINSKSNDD
For `CC(NC(=O)CN1CCN(Cc2ccc(Cl)cc2)C1=O)c1ccc2c(c1)OCCO2` (stereo unspecified), the inhibition was 4%. With `O=C(c1ccccc1)c1cccn1CC(=O)N1CCN(c2ccc(F)cc2)CC1` the inhibition was 49%. In the case of `Cc1cccn2c(=O)c3cc(C(=O)NCc4ccccn4)n(C)c3nc12`, the inhibition is reported as 52% (active). `Brc1cnc(N2CCCC2)nc1N1CCCCC1` gave an inhibition of -21%. For `CCOc1cc2[nH]c(=S)n(CCCN3CCCC3=O)c(=O)c2cc1OCC`, the inhibition was -5%. Compound `CCCCNC(=O)c1c[nH]c2ccc(S(=O)(=O)Nc3ccc(OCC)cc3)cc2c1=O` has an inhibition of -22.5%. Work on `Clc1ccc(Cn2ncc3c(NCc4cccnc4)ncnc32)cc1` yielded an inhibition of -0.5%. Compound `O=C(NCc1cccs1)c1ccc2c(c1)ncn2C1CCCC1` has an inhibition of -10%. `O=C(Nc1ccn(Cc2ccc(F)cc2)n1)c1ccncc1` was tested, and the inhibition was 4%. Work on `O=c1c2[nH]c3ccc(Cl)cc3c2ncn1Cc1ccccn1` yielded an inhibition of -1%. `Cc1cc(C)cc(N(CC(=O)NCC2CCCO2)S(=O)(=O)c2c(C)noc2C)c1` (stereo unspecified) was tested, and the inhibition was -10%. `C=CCN(CC=C)C(=O)CN1C(=O)c2ccccc2C1=O` gave an inhibition of -1%. For `COc1ccc(OC)c(C2N(c3ccccn3)C(=O)C3CCCN32)c1` (stereo unspecified), the inhibition was -11%. Compound `CCOc1ccccc1NC(=O)c1cc(S(=O)(=O)N2CCC3(CC2)OCCO3)ccc1F` has an inhibition of 8%. `Cc1ccc(C)c(NC(=O)CSc2nnc(Cc3cccn3C)n2-c2ccc(F)cc2)c1` showed an inhibition of 10%. `COc1cccc(OCC(=O)Nc2ccccc2C(N)=O)c1` gave an inhibition of -12%. `CCOC(=O)N1CCN(C(=O)c2cnc3n(c2=O)CCS3)CC1` gave an inhibition of -8%. Compound `CCCCN=C(N)/C(C(=O)OCC)=C(\O)c1ccc(OC)cc1` has an inhibition of 9%. In the case of `CCN(CC(=O)Nc1ccc2c(c1)OCCO2)Cc1cc(=O)oc2cc(C)c(C)cc12`, the inhibition is reported as -1.5%. In the case of `CCc1nnc(NC(=O)CSc2nnc(Cc3ccccc3)n2-c2ccc(OC)cc2)s1`, the inhibition is reported as -26.5%. With `CCOc1ccccc1NC(=O)C1CCC(CNc2c(N3CCOCC3)c(=O)c2=O)CC1` (stereo unspecified) the inhibition was 2%. For `COc1ccccc1C(=O)NCCn1cc(SCC(=O)NCc2ccco2)c2ccccc21`, the inhibition was -4%. In the case of `COc1ccc(CCNC(=O)CSc2nnc(CNC(=O)c3cccs3)o2)cc1OC`, the inhibition is reported as 13%. `COc1ccccc1CNC(=O)Cn1cc2c(n1)CCCC2` showed an inhibition of -2%. Work on `CCN(CCCNC(=O)C1CCN(S(=O)(=O)c2cnc[nH]2)CC1)c1ccccc1` yielded an inhibition of 0%. Compound `O=c1ccn(Cc2ccccc2Cl)cc1` has an inhibition of -16%. `COc1ccc(C2CC(c3ccc(C)cc3)Nc3ncnn32)cc1` (stereo unspecified) showed an inhibition of -3.7%. In the case of `COc1ccc(C2OC(=O)CC2C(=O)NC(C)C)cc1` (stereo unspecified), the inhibition is reported as 6%. `O=C1c2ccncc2C(=O)N1C1CCCCC1` gave an inhibition of 3%. `COc1ccccc1C(=O)N1CCNC(=O)C1CC(=O)Nc1ccc(Cl)cc1` (stereo unspecified) showed an inhibition of -4.5%. In the case of `Cc1ccc(C)c(N(CC(=O)NCc2ccco2)C(=O)CCC(=O)Nc2ccccn2)c1`, the inhibition is reported as -3%. Compound `O=C(O)c1cccc2c1C(=O)N(C1CCCCC1)C2` has an inhibition of -16%. For `Cc1cc(C)c2c(n1)nn1c(N3CCOCC3)cc(C)nc21`, the inhibition was -14%. Work on `COc1ccc(N2C(=O)c3cccc4cccc(c34)C2=O)nn1` yielded an inhibition of -1.5%. For `OCc1n[nH]c(CO)n1`, the inhibition was 2%. `Cc1nc(NC(=O)CCC(=O)O)sc1C(=O)N(C)C` showed an inhibition of -12%. With `COc1ccc(NC(=O)CN2CCN(S(=O)(=O)c3ccc(F)cc3)CC2)cc1Cl` the inhibition was 9%. `O=C(NCCCN1CCN(Cc2ccccc2)CC1)C1CCN(S(=O)(=O)N2CCCC2)CC1` was tested, and the inhibition was -27%. Compound `CCOc1ccc(CNC(=O)C2CC(=O)N(C3CCCC3)C2)cc1OC` (stereo unspecified) has an inhibition of 28%. For `CCOC(=O)N1CCC(C(N)=O)CC1`, the inhibition was -7%. `Cn1c(=O)[nH]c(=O)c2c1nc(NCCCn1ccnc1)n2Cc1cccc(Br)c1` showed an inhibition of -22.5%. In the case of `COCCCNC(=O)c1ccc2c(c1)ncn2-c1ccccc1OC`, the inhibition is reported as -35%. `O=S(=O)(Nc1ccccn1)c1ccc(Oc2ccccc2)cc1` gave an inhibition of -1.3%. `CCC(C)(C(=O)NC1CCCC1)N(C(=O)CNC(C)=O)c1ccc(C)cc1` (stereo unspecified) was tested, and the inhibition was -12%. In the case of `CCOC(=O)c1c(NC(=O)c2cccs2)sc(C)c1C`, the inhibition is reported as -11.5%. In the case of `Cc1onc(-c2ccccc2Cl)c1C(=O)NCCn1ccc2ccccc21`, the inhibition is reported as -7%. For `CCOC(=O)c1[nH]c2c(c1C)C(=O)CC(c1ccc(N(C)C)cc1)C2` (stereo unspecified), the inhibition was -3%. `Cc1cccn2c(=O)c3cc(C(=O)N4COCC4(C)C)n(C)c3nc12` gave an inhibition of -28%. Work on `COc1cccc(NC(=O)Nc2nnc(N3CCCCC3C)s2)c1` (stereo unspecified) yielded an inhibition of -4%. Compound `OCc1nc(CO)n(Cc2ccccc2)n1` has an inhibition of -2.3%. `Cc1cccc2c1N(CC(=O)OC(C)C)C(=O)C2=O` was tested, and the inhibition was 10.7%. `Cc1ccc(N2C(=O)c3oc4ccccc4c(=O)c3C2c2cccnc2)nc1` (stereo unspecified) showed an inhibition of -22%. `O=C(CC(Cc1ccccc1)C(=O)O)NCCc1ccc2c(c1)OCO2` (stereo unspecified) gave an inhibition of -16%. In the case of `COc1cccc(N2C(=O)C3CCCN3C2c2ccc(F)cc2)c1` (stereo unspecified), the inhibition is reported as -5%. Work on `CCn1ncc(C2=NOC(C(=O)N3CCN(c4ccccc4)CC3)C2)c1C` (stereo unspecified) yielded an inhibition of 7%. `N#Cc1ccc(COC(=O)Cn2nnc(-c3ccccc3)n2)cc1` gave an inhibition of -9.5%. For `O=C(CSC1=Nc2ccccc2C2=NC(c3ccccc3)C(=O)N12)NCC1CCCO1` (stereo unspecified), the inhibition was 3%. Work on `CCOc1ccc(Cn2nnc(C(=O)NCc3ccccc3)c2N)cc1` yielded an inhibition of -1%. `N#CCCn1cnc2ccccc21` showed an inhibition of -16.5%. In the case of `CCc1nnc(NC(=O)CCC(=O)O)s1`, the inhibition is reported as -11%. For `Cc1ccc2c(c1)N(CCCC(=O)NCc1cccnc1)C(=O)CO2`, the inhibition was -5%.
